# The list is not random: actives were taken first. Their share in the collection is about 7.5%.
# VACV mCherry inh: vaccinia inhibition (mCherry reporter). Vaccinia virus mCherry reporter infection, fluorescence. Potency, µM (top dose mostly 36.5 µM), inactives show top-dose activity change, negative = inhibition, actives largely listed as inhibitors. actives 0.63% (n = 310,000); calls by dose curve; tested in A549 cells; also: potency is read from the fitted curve at half-maximal effect; nearly all actives have a fitted effect of over 35% in size
# VACV Venus inh: vaccinia inhibition (Venus reporter) | actives 0.46% (n = 330,000) | Vaccinia virus Venus reporter expression, fluorescence | AID 720580 | Potency, µM (top dose mostly 36.5 µM), without a hit: at the highest dose activity change, negative = inhibition, actives largely listed as inhibitors; calls by dose curve; tested in A549 cells; also: potency is read from the fitted curve at half-maximal effect; nearly all actives have a fitted effect of over 30% in size
# FMDV antiviral: antivirals against foot and mouth disease virus | FMDV antiviral cell-based qHTS | Potency, µM (doses to about 57.9 µM), for the others: at the top dose activity change, negative = inhibition, hits mostly inhibitors | actives 1.2% (n = 410,000); calls by dose curve; tested in HEK293T cells; also: read-out not given here; potency is read from the fitted curve at half-maximal effect; nearly all actives have a fitted effect of over 45% in size
# Giardia FBPA inh: inhibitors of Giardia lamblia fructose-1,6-bisphosphate aldolase; purified Giardia FBPA; A8B2U2; actives 0.71% (n = 290,000); AID 2451; Potency, µM (series often up to 59.6 µM), inactives show top-dose activity, negative = inhibition, actives largely listed as inhibitors; also: potency is read from the fitted curve at half-maximal effect; nearly all actives have a fitted effect of over 55% in size
# Target sequence (A8B2U2 whole entry, looked up): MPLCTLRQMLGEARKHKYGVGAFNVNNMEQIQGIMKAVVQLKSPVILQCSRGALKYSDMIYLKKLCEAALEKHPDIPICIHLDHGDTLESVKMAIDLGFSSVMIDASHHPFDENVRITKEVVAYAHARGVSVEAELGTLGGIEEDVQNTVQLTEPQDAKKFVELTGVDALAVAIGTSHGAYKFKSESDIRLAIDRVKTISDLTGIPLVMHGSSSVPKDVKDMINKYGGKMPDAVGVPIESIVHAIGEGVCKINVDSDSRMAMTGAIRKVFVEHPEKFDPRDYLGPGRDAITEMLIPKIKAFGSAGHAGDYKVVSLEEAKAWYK
#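 40 nM FBPA preincubated 10 min at RT with compound (up to 57.5 uM final), then substrate plus GAPDH/TPI/NAD/arsenate coupling and diaphorase/resazurin added. Fluorescence read after 20 min at RT, 525/598 nm.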
# HCV inh: inhibitors of hepatitis C virus infection. actives 3.4% (n = 340,000). AID 651820. Potency, µM (doses to about 41.8 µM), inactives show top-dose activity change, negative = inhibition, actives largely listed as inhibitors. Huh7.5.1 HCVcc-Cre infection, luciferase reporter, 44 h; also: potency is read from the fitted curve at half-maximal effect
#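 Compounds are dispensed onto cells plated 4 h earlier at 1,000 per well, with HCVcc-Cre virus (about 0.5 moi) added next. Following 44 h of culture, luminescent signal is measured for 15 sec after 15 min with substrate at room temperature.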
# HCMV antiviral: inhibitors of human cytomegalovirus | HFF cells, HCMV-luciferase reporter, 72 h; active compounds read low | activity change, negative = inhibition, % at 57.5 µM | actives 4.5% (n = 410,000); in the data active = activity change below about -60%; inconclusive = no clear call, values can overlap the other calls; inactive = above about -39%
#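 Compounds were evaluated in HFFs infected with an HCMV luciferase reporter virus (MOI 1 PFU/cell). Luciferase in lysates collected 72 h post infection served as the replication measure.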
# Active calls of the source: *; i = inactive; u = inconclusive; x = no result shown; [ ] = remark or other dose. Unless noted, calls follow the shape of the dose curve; as a rule, active = well fitted curve in the direction sought with a large enough effect; inconclusive = small, poorly fitted or top-dose-only effect, or another doubt; inactive = no such curve, though single readings can be large; an effect the other way counts as inactive or inconclusive. % is scaled to controls: 0 for no effect and ±100 for the full control effect.
SMILES,VACV mCherry inh,VACV Venus inh,FMDV antiviral,Giardia FBPA inh,HCV inh,HCMV antiviral
Cc1ccc(/C=N/NC(=O)Cc2c(F)cccc2Cl)s1,x,x,13.6%,7.1%,-20.5%,-27.8
Cc1cc(C)cc(NC(=O)CN2C(=O)c3ccccc3Sc3ccc(C(=O)N4CCCC4)cc32)c1,-14.1%,-20.9%,-5.0%,x,x,17.2
CC(C)C[C@@H](CC(=O)N[C@H](CC(=O)N[C@@H]1CCNC[C@H]1C(=O)N[C@H](CC(=O)N[C@@H](CCC(=O)O)CC(=O)O)CC(C)C)C(C)C)NC(=O)[C@@H]1CCCC[C@H]1N,x,x,x,-20.9%,x,x
COc1ccc(-c2ccc3[nH]c4c(c3c2)CCN2C[C@@H]([C@H](C)O)[C@@H](N(C)C(=O)Nc3cc(Cl)cc(Cl)c3)C[C@@H]42)cc1,-21.7%,u,0.0%,x,x,-24.6
Cc1c(C(=O)Nc2cnn(C(C)(C)C(=O)NCc3ccco3)c2)oc2ccccc12,x,x,x,x,x,35.0
O=C(Nc1ccc2nc(-c3ccccc3)[nH]c2c1)c1ccco1,-1.6%,-12.4%,19.4%,-5.2%,u,-67.3*
CC1CCCCC1NC(=O)CSc1nnc(CC(=O)Nc2ccccc2F)n1C (stereo not given),-29.5%,-4.2%,-7.0%,-1.3%,19.6%,2.0
CCCSc1ncnc2[nH]ncc12,i,-1.0%,-2.0%,x,1.0%,-36.3
COc1ccc(-c2nc(-c3ccccc3)c(NC(C)(C)C)o2)cc1,x,x,x,5.7%,x,x
Cc1ccc(C(O)c2ncc(-c3cccc4ccccc34)[nH]2)c(C)c1 (stereo not given),18.2%,-10.4%,1.8%,x,x,10.4
CCCCN(C)CCNC(=O)CCNC(=O)Cn1ccc2ccccc2c1=O,-3.5%,-4.6%,-2.9%,6.4%,6.2%,-38.8
CC#CCN1c2ccccc2[C@]23C[C@@H](C(=O)OC)N(C(=O)CC(C)C)C2=NC(C(=O)OC)=C(C(=O)OC)[C@H]13,x,x,x,3.3%[12.9 µM],x,x
O=C(NCCCCCCNC(=O)c1ccccc1O)c1ccccc1O,u,-18.7%,u,6.2%,10µM*,-78.5*
CN1CCN(CCCNC(=O)c2ccc3c(Cl)c4c(nc3c2)CCCC4)CC1,x,x,-23.2%,x,10µM*,u
CCOC(=O)N1CCC(NC(=O)CSCc2nc(-c3cccc(OC)c3)oc2C)CC1,x,x,u,6.2%,u,-93.1*
Cc1ccccc1-n1c(/C=C/c2ccccc2F)nc2ccccc2c1=O,-15.0%,-17.8%,u,x,x,-84.7*
Cc1ccc(C)c(NC(=O)Cn2cc(C(=O)c3ccco3)c3ccccc32)c1,-13.2%,-15.9%,-25.2%,x,x,-33.8
COc1ccc2[nH]c(=O)c(CN(Cc3ccco3)C(c3nnnn3Cc3ccccc3)C(C)C)cc2c1 (stereo not given),x,x,u,-6.9%,u,-98.5*
COc1ccc(C(=O)N2CCCC(c3nc(SCc4ccccn4)ncc3C)C2)cc1F (stereo not given),-23.9%,u,u,x,x,x
O=C1/C(=C/c2ccccc2)SC(=S)N1CC(=O)N1CCCCC1c1cccnc1 (stereo not given),x,x,u,7.8%,u,-90.1*
CN1CCc2c(sc(NC(=O)C3COc4ccccc4O3)c2C(N)=O)C1 (stereo not given),-2.8%,-26.4%,15.6%,-16.8%,x,-62.6*
COc1ccc(CNCc2ccccc2)cc1COc1ccc(NC(C)=O)cc1,-11.6%,-12.2%,x,x,x,x
COC(=O)CCC(=O)OC1(C)C(=O)C2=COC(c3ccc(OC)cc3)=CC2=C(Br)C1=O (stereo not given),i,-17.2%,14.4%,u,14.0%,x
O=C1CCCC2=C1C(c1ccc(Cl)cc1)C1C(=O)c3ccccc3C1=N2 (stereo not given),u,u,u,-20.0%,u,-70.4*
CCOC(=O)C1CCCN(Cc2ccc(OCc3ccccc3)c(OC)c2)C1 (stereo not given),x,x,11.5%,-29.3%,-28.5%,-1.6
SMILES,VACV mCherry inh,VACV Venus inh,FMDV antiviral,Giardia FBPA inh,HCV inh,HCMV antiviral
COc1ccc(NC(=O)/C=C/c2ccc(OC(F)F)cc2)cn1,u,u,-30.0%,-11.9%,11.2µM*,-12.3
CCOc1ccc2c(c1)C(C)=CC(C)(C)N2S(=O)(=O)c1ccc(C)cc1,-16.1%,-12.9%,-10.2%,-0.3%,-18.7%,-79.1*
CCNc1ccc(C(=O)N/N=C/c2c(C)nn(-c3ccccc3)c2N2CCCC2)cc1[N+](=O)[O-],-8.2%,-4.2%,u,-1.1%,u,71.1
CC(=O)Nc1cc(C(F)(F)F)ccc1OCCOc1ccccc1,x,x,-28.3%,x,10µM*,16.4
COc1ccc(S(=O)(=O)N(C)c2ccc(C(=O)NCCC(C)C)cc2)cc1,-11.4%,-7.2%,-16.1%,-13.8%,-11.0%,39.1
Oc1c(CN2CCc3ccccc3C2)cc(Cl)c2cccnc12,2.51µM*,u,u,u,u,x
NCCCC[C@H]1CN=C(N)N1CCCCC1CCCCC1,i,-15.3%,-9.1%,x,15.1%,-82.2*
C[C@@H]1O[C@@H](O[C@@H]2C=C3CCC4C(CC[C@]5(C)[C@@H](c6ccc(=O)oc6)CC[C@]45O)[C@@]3(C)CC2)[C@H](O)[C@H](O)[C@H]1O (stereo not given in full),u,0.631µM*,u,x,u,-98.8*
Cc1[nH]nc(-c2ccc(OCc3cnn(-c4ccccc4)c3)cc2O)c1Oc1ccc(F)cc1,x,-19.7%,-23.1%,x,u,-75.8*
COC(=O)[C@]1(C#N)[C@H](C)C(=O)N(C(C)C)[C@@H]1c1ccc(OC)cc1,x,x,x,x,x,4.5
Brc1cc(Br)c2ncnc(N3CCCCC3)c2c1,u,u,u,9.2%,u,-103.9*
O=C(OCc1ccccc1)N1CCCCC1c1c(Cl)cccc1Br (stereo not given),32.0%,-3.0%,u,x,x,-16.1
Cc1ccc(NS(=O)(=O)c2ccc(C)c(NC(=O)c3ccc(S(=O)(=O)N4CCCCCC4)cc3)c2)c(C)c1,-15.5%,u,-18.3%,x,x,-63.7*
CCCSc1ccc([C@H]2N[C@@](CC(C)C)(C(=O)OC)[C@H]3C(=O)N(CC)C(=O)[C@@H]23)cc1,i,-19.0%,-21.8%,x,u,5.9
CC1CCCCN1C(=S)Nc1ccc(S(=O)(=O)N2CCCCC2)cc1 (stereo not given),-12.1%,-28.6%,0.1%,x,x,-30.8
COc1ccccc1N1CCN(c2nc(N)c(C#N)c(CC#N)c2C#N)CC1,x,0.5%,u,u,-18.3%,-4.0
COc1cc2ccccc2cc1C(=O)Nc1ccc(CN2CCOCC2)cc1,-1.8%,-1.1%,38.7%,-1.9%,6.31µM*,-2.5
COc1cccc(-c2cc(CNC(=O)[C@H]3O[C@@H](n4ccc(N)nc4=O)[C@H](O)[C@@H]3O)no2)c1,34.9%,8.7%,-14.8%,x,x,14.3
COc1ccc(-c2csc3ncnc(Nc4ccccc4)c23)cc1,-8.6%,2.2%,u,x,x,-15.0
CN1CCC(N(C)S(=O)(=O)c2ccc(NC(=O)COc3ccc(Br)cc3Cl)cc2)CC1,i,-19.9%,-4.4%,x,10µM*,-20.9
Cc1nc2cc(NC(=O)[C@@H]3C[C@@H](Sc4ccccn4)CN3Cc3cccc(F)c3)ccc2s1,-4.9%,7.9%,5.3%,x,x,x
